Source: PubChem (National Center for Advancing Translational Sciences (NCATS))
HTT ATP protect: cytoprotection in Huntington HTT-Q103 PC12 cell model; Potency, µM (top dose mostly 56.4 µM), for inactives: cytoprotection (ATP increase), most hits filed as activators; hit rate 0.14% among 230,000; PC12 HTT-Q103 induced, cytoprotection, ATP luminescence, 40 h; note: potency is the fitted concentration of half-maximal effect; % of control where 0% means no effect; nearly all actives have a fitted effect of over 45% in size
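Rat PC12, Q103 Htt exon1-GFP fusion, ecdysone promoter; tebufenozide inducer 100 nM final; compound titration; qHTS, 1500 cells/well; ATPlite luminescent read.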
GoLoco inh red: inhibitors of human Gai1-RGS12 GoLoco interaction (red fluorophore) | Gai1:RGS12 GoLoco peptide FP, rhodamine, 10 min | Potency, µM (top dose mostly 61.6 µM), inactives show at the top dose activity, negative = inhibition, usual class: inhibitors | hit rate 0.44% among 230,000 | AID 880; active = well fitted inhibition curve with a large enough effect, not every such curve was filed as active; inactive = no such curve, though single readings can be large or run the other way; note: potency is the fitted concentration of half-maximal effect; % is set by controls: 0 for no effect and ±100 for the full control effect; nearly all actives have a fitted effect of over 30% in size
HPGD block: HPGD (human) dehydrogenase inhibition. P15428. purified HPGD, NADH fluorescence kinetic, PGE2 substrate. Potency, µM, without a hit: at the highest dose activity change, negative = inhibition, most hits filed as inhibitors. hit rate 4.3% among 150,000. AID 894; active = well fitted inhibition curve with a large enough effect, not every such curve was filed as active; inconclusive = small, poorly fitted or top-dose-only effect, or another doubt; inactive = no such curve, though single readings can be large or run the other way; note: potency is the fitted concentration of half-maximal effect; % is set by controls: 0 for no effect and ±100 for the full control effect
Target sequence (P15428 whole entry, looked up): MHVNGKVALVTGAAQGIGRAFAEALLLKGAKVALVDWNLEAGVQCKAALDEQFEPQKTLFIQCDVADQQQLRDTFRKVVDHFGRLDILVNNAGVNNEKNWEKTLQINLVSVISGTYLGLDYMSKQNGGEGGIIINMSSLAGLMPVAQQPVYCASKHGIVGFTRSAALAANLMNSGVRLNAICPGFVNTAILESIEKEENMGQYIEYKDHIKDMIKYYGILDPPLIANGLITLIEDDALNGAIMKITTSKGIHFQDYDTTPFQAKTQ
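NADH formation kinetics: reaction with 30 uM PGE2 and 1 mM NAD+ (final), 20 nM enzyme, Tris-HCl pH 8 with Tween 20, after 15 min compound preincubation at room temperature. Fluorescence change, last versus first of five reads.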
PNC assembly inh: inhibitors of perinucleolar compartment assembly; PC3M PTB-GFP, PNC prevalence imaging, 16 h; hits give low values; AID 2417; activity change (PNC), negative = inhibition, % at 10 µM; hit rate 3.1% among 140,000;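 active = readout at or below -70, meaning at least 70% loss of cells showing the perinucleolar compartment, a nuclear body marking cancer cells; inconclusive = readout between -30 and a set limit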;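 note: plate controls were DMSO wells for no effect and camptothecin positive control wells for full effect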
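Read-out is percentage of cells bearing a perinucleolar compartment, from automated 20x imaging of fixed, Hoechst-stained PC3M PTB-GFP cells. Cells were seeded 4 h, then exposed 16 h to compound (23 nl of library stock) in duplicate plates.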
HTT aggregate: reduces HttQ103-GFP aggregates in PC12 cells; PC12 HttQ103-GFP aggregates, Acumen cytometry, 40 h; Potency, µM (series often up to 46.1 µM), without a hit: top-dose activity change, negative = inhibition, actives largely listed as inhibitors; hit rate 1.1% among 220,000; note: potency is the fitted concentration of half-maximal effect; % is set by controls: 0 for no effect and ±100 for the full control effect; nearly all actives have a fitted effect of over 60% in size
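Huntingtin Q103 exon 1–GFP aggregates in induced PC12 cells (100 nM tebufenozide) were quantified by cytometry from lysates, with compounds dosed in titration.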
ALDH1A1 inh: ALDH1A1 (human) enzyme inhibition. P00352. AID 1030. Purified ALDH1A1, NADH fluorescence, propionaldehyde substrate. Potency, µM (doses to about 75.3 µM), for the others: at the top dose activity, negative = inhibition, hits mostly inhibitors. hit rate 7.3% among 220,000; active = well fitted inhibition curve with a large enough effect, not every such curve was filed as active; inconclusive = small, poorly fitted or top-dose-only effect, or another doubt; inactive = no such curve, though single readings can be large or run the other way;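 note: potency is the fitted concentration of half-maximal effect; plate controls were no enzyme wells and a reference inhibitor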
Numbers without * were called inactive; ? = inconclusive; . = no result given; [ ] = remark or other dose. Sampled rows, rich in hits. Any-hit rate of the full collection: about 11%. Unless noted, calls come from the whole dose curve; as a rule, active = well fitted curve in the direction sought with a large enough effect; inconclusive = small, poorly fitted or top-dose-only effect, or another doubt; inactive = no such curve, though single readings can be large; an effect the other way counts as inactive or inconclusive.

SMILES	HTT ATP protect	GoLoco inh red	HPGD block	PNC assembly inh	HTT aggregate	ALDH1A1 inh
COc1ccc2[nH]cc(CCNc3ccnc(-c4ccccc4C(F)(F)F)n3)c2c1	-4%	5%	.	.	.	8%
Cc1ccccc1-c1nn2c(-c3ccccc3)nnc2s1	-79%	6%	28µM*	-18	-28%	?
Cc1ccc(C)c(NNC(N)=S)c1	.	5%	.	.	?	13µM*
Cc1sc2nc(SCc3nc(-c4ccccc4)no3)n(-c3ccccc3)c(=O)c2c1C	?	10µM*	-15%	?	-7%	8%
COC(=O)c1ccc(/C=N/OCC(=O)NC2CCCC(C)C2C)cc1 (centres undefined)	-12%	-10%	11µM*	11	7%[9.22 µM]	2%
CCN1/C(=C/c2ccc3ccccc3[n+]2CC)C=Cc2ccccc21	-55%[10 µM]	214%	-10%	-21	3.2µM*	?
CN1CCN(C(=S)c2cn(Cc3ccc(Br)cc3)c3ccccc23)CC1	-41%	7%	.	.	-19%	-6%
Cc1ccc(NC(=O)Nc2ccc(C(=O)N3CCOCC3)cc2)cc1	1%	2%	-27%	?	-17%	8%
O=C(O)/C=C\c1ccccc1Oc1cccc(Cl)c1	-19%[10 µM]	8%	.	.	11%	0%
C/C=C(\CS(=O)(=O)c1ccccc1)S(=O)(=O)c1ccccc1	?	5%	-12%	-4	?	8.9µM*
O=[N+]([O-])c1ccc(O)c2cccnc12	-3%	-3%	.	.	9%	-2%
CCC(C)NC(=O)Nc1ccc(C)cc1C (centres undefined)	.	4%	.	.	.	0%
CC#CCN1c2ccccc2[C@]23C[C@@H](C(=O)OC)N(S(=O)(=O)c4ccc5c(c4)OCCN5C)C2=NC(C(=O)OC)=C(C(=O)OC)[C@H]13	1%[10 µM]	4%[14.2 µM]	-1%	.	.	-6%[13.5 µM]
Cc1ccc(NC(=O)C2=C(O)c3sccc3N(C)S2(=O)=O)cc1	0%[10 µM]	7%	-5%	5	10%	-4%
O=C1c2cccc3c(N4CCCCC4)ccc(c23)C(=O)N1c1ccccc1O	-32%	21%	.	.	?	-1%
CC(/C=C/c1ccco1)=N/NC(=O)CNc1ccccc1C	?	19%	.	.	24%	-7%
COc1ccc(/C=C2\N=C(SC)NC2=O)cc1	12%	-4%	22µM*	-18	2%	-8%
Cc1nc2ccccc2n1/C(=N/S(=O)(=O)c1ccc(Br)cc1)c1ccccc1	5%[10 µM]	0%	-11%	-100*	6%	-4%
CC(=O)[C@H]1CC[C@H]2C3CC=C4C[C@@H](O)CC[C@]4(C)C3CC[C@]12C (some centres undefined)	?	3%	.	.	30%	6%
O=Cc1cccc(Br)c1	-3%	-14%	-8%	.	.	?
Cc1nc2nc[nH]n2c(=O)c1CCOC(=O)c1c(F)cccc1F	-31%	-2%	.	.	2%	?
Oc1ccccc1C(Nc1nccs1)c1ccc2cccnc2c1O (centres undefined)	-65%[10 µM]	0%	.	.	-25%[9.22 µM]	.
CCOc1ccc(-c2csc(/C(C#N)=C\c3ccc(O)c([N+](=O)[O-])c3)n2)cc1	18%[10 µM]	16%	3.2µM*	?	7.9µM*	-16%
O=C(NCc1ccccc1)c1ccc(Br)cc1Br	-52%[10 µM]	-10%	3.5µM*	83	-3%	5%
NC(=O)OC[C@@H]1[C@H](NC(=O)/C(=N/OCC(=O)O)c2csc(N)n2)C(=O)N1S(=O)(=O)O	-9%	.	.	.	2%	.
